# According to PMC8222333, “AsCas12a ultra nuclease facilitates the rapid generation of therapeutic cell medicines”:
# Changes are numbered by the printed parent chain.
# B1: TCAT (dsDNA)
# DNA 1: GCTATCTAGTGCTCAGTACGCACTGTCATAGGAAACTTCTGGCAGGACCAGGTCATGAGATCGGAAGAGCACACGTCTGAACTCCAGTCA
# DNA 2: TGACTGGAGTTCAGACGTGTGCTCTTCCGATCTCATGACCTGGTCCTGCCAGAAGTTTCCTATGACAGTGCGTACTGAGCACTAGATAGC
# RNA: AAUUUCUACUCUUGUAGAUAGGAAACUUCUGGCAGGACC
# B2: TGCT (dsDNA)
# DNA 1: B1 DNA 1 with C27G, A28C
# DNA 2: B1 DNA 2 with T63G, G64C
# RNA: B1 RNA
# B3: TGGG (dsDNA)
# DNA 1: B1 DNA 1 with C27G, A28G, T29G
# DNA 2: B1 DNA 2 with A62C, T63C, G64C
# RNA: B1 RNA
# B4: TGAG (dsDNA)
# DNA 1: B1 DNA 1 with C27G, T29G
# DNA 2: B1 DNA 2 with A62C, G64C
# RNA: B1 RNA
# B5: TGCG (dsDNA)
# DNA 1: B1 DNA 1 with C27G, A28C, T29G
# DNA 2: B1 DNA 2 with A62C, T63G, G64C
# RNA: B1 RNA
# B6: TGAT (dsDNA)
# DNA 1: B1 DNA 1 with C27G
# DNA 2: B1 DNA 2 with G64C
# RNA: B1 RNA
# B7: TGGC (dsDNA)
# DNA 1: B1 DNA 1 with C27G, A28G, T29C
# DNA 2: B1 DNA 2 with A62G, T63C, G64C
# RNA: B1 RNA
# B8: AAGC (dsDNA)
# DNA 1: B1 DNA 1 with T26A, C27A, A28G, T29C
# DNA 2: B1 DNA 2 with A62G, T63C, G64T, A65T
# RNA: B1 RNA
# B9: TGAC (dsDNA)
# DNA 1: B1 DNA 1 with C27G, T29C
# DNA 2: B1 DNA 2 with A62G, G64C
# RNA: B1 RNA
# Molecular target: dAsCas12a S542R (Acidaminococcus sp., UniProt U2UMQ6 1-1307, S542R;D908A;E993A;D1235A)
# Test: Spec-seq (native PAGE EMSA with sequencing of bound and unbound); 25 mM Tris-HCl pH 7.4, 150 mM KCl, 5 mM MgCl2, 10% glycerol, 1 mM DTT, 40 ng/uL salmon sperm DNA; 400 nM Cas12a, 480 nM crRNA, 50 nM library, 37 C 1 h; native PAGE at room temperature; high values mean tight binding
# Conditions: protein: recombinant
# 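Note: relative affinity from the bound to unbound sequence frequency ratio in Spec-seq.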
row,Binder,binding signal
1,B1,-8.4 lnKA
2,B2,-8.2 lnKA
3,B3,-8.57 lnKA
4,B4,-8.4 lnKA
5,B5,-8.2 lnKA
6,B6,-8.47 lnKA
7,B7,-8.19 lnKA
8,B9,-8.67 lnKA

# Molecular target: d-enCas12a (Acidaminococcus sp., UniProt U2UMQ6 1-1307, E174R;S542R;K548R;D908A;E993A;D1235A)
# Test: as above
# Conditions: protein: recombinant
row,Binder,binding signal
1,B1,-5.72 lnKA
2,B2,-4 lnKA
3,B3,-5.93 lnKA
4,B4,-5.65 lnKA
5,B5,-3.38 lnKA
6,B6,-5.85 lnKA
7,B7,-5.4 lnKA
8,B8,-5.85 lnKA
9,B9,-5.25 lnKA

# Molecular target: d-enCas12a-Ultra (Acidaminococcus sp., UniProt U2UMQ6 1-1307, E174R;S542R;K548R;M537R;F870L;D908A;E993A;D1235A)
# Test: as above
# Conditions: protein: recombinant
row,Binder,binding signal
1,B1,-3.42 lnKA
2,B2,-1.2 lnKA
3,B3,-3.42 lnKA
4,B4,-3.4 lnKA
5,B5,-0.977 lnKA
6,B6,-3.37 lnKA
7,B7,-3.03 lnKA
8,B8,-3.34 lnKA
9,B9,-2.74 lnKA
